Compound activity deposited in PubChem by National Center for Advancing Translational Sciences (NCATS).
D1 antagonist: human D1 dopamine receptor antagonism; P21728; HEK293 TREx D1 cells, calcium flux, dopamine EC80; stronger effect = lower value; activity change, negative = inhibition, % at 10 µM; hit rate 3.2% among 360,000; AID 504652; in the data active means activity change below about -30%; further: on the % scale 0 is the no-effect control and ±100 the full control effect
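Using tetracycline-induced force-coupled D1 Hek293 cells and a calcium dye, signals were followed for 180 s after compound, then for 180 s after EC80 dopamine, to detect inhibitors.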
DRD3 antagonist: antagonists of human D3 dopamine receptor; P35462; D3R cells, DiscoveRx beta-arrestin luminescence, antagonist mode; stronger effect = lower value; max response, negative = inhibition, %; hit rate 2.5% among 360,000; in the data active means max response below about -50%; inconclusive means no clear call, values can overlap the other calls; further: on the % scale 0 is the no-effect control and ±100 the full control effect
Target sequence (P35462 whole entry, looked up): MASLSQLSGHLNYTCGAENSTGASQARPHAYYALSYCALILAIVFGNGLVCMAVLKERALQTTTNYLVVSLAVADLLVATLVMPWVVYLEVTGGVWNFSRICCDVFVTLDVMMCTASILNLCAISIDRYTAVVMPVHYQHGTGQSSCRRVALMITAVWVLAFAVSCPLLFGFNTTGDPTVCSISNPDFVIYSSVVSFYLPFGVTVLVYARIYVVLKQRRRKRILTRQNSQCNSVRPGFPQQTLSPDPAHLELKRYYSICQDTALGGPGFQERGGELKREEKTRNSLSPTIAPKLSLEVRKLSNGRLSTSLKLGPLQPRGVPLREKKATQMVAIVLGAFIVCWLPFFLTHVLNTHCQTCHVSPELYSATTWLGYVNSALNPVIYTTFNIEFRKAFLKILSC
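Cells expressing the human receptor were seeded at 1500 cells/well, incubated overnight at 37 degrees C in 5% CO2, then exposed to library compounds with dopamine controls for 90 minutes at 37 degrees C before luminescent detection.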
D1 ag: human D1 receptor agonism; hit rate 1% among 360,000; activation, % at 2 µM; HEK293 T-REx D1 cells, calcium flux, agonist mode; in the data active means activation above about 30%; further: 0% is about no effect
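Tetracycline-induced HEK293 TREx D1 cells, force-coupled to calcium signalling, were dye-loaded with a no-wash calcium kit. Compound was pin-added after a 10 s baseline. Fluorescence was read kinetically at 1 cycle/s for 180 s, with calcium rises flagged as agonism.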
D1 PAM: human D1 dopamine receptor positive modulation; P21728; HEK293 TREx D1 cells, calcium flux, dopamine EC20 potentiation; potentiation, % at 10 µM; hit rate 0.036% among 360,000; AID 504651; in the data active means potentiation above about 30%; further: 0% is about no effect
D3 ag: activates the human D3 dopamine receptor; P35462; D3R DiscoveRx beta-arrestin cells, luminescence, 90 min; max activation, %; hit rate 0.58% among 410,000; AID 652048; in the data active means max activation above about 30%; further: 0% is about no effect
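Agonist-mode cell screen: cells plated at 1500/well and incubated overnight at 37 °C, then exposed to library compounds for 90 min at 37 °C. Detection reagent was added for 30–60 min at room temperature, and luminescence was read.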
* marks the source's active call; other numbers are inactive results; ? = inconclusive; . = no result given; ! = a repeat was not active. In the library only some 6% were active in any assay of this set; here they are far more common.

SMILES | D1 antagonist | DRD3 antagonist | D1 ag | D1 PAM | D3 ag
CCOc1ccc(NC(=O)CCS(=O)(=O)c2ccc(Br)s2)cc1 | 1 | . | 0 | 3 | 0
CCN(CC1CCCN(CCc2cccc(F)c2)C1)C(=O)c1ccoc1C (configuration not stated) | . | -51* | . | . | -5
COc1ccc(-c2nn(-c3ccccc3)cc2C(=O)NCCCn2ccnc2)cc1 | -38* | -15 | 1 | -5 | -19
COc1ccc(S(=O)(=O)Nc2cccc3cccnc23)cc1 | 11 | . | 18 | -5 | .
Cc1ccc(NC(=O)N2CCN(Cc3ccc4c(c3)OCO4)CC2)cc1 | -1 | ? | 0 | 3 | -15
O=c1oc2ccccc2nc1/C=C(O)/C=C/c1ccc(F)cc1 | 11 | -15 | 5 | 3 | 0
CCCCN(CC)C(=O)CSc1nc2ccccc2c(=O)n1Cc1ccco1 | 7 | . | 2 | 0 | -14
CC(CN1c2ccccc2Sc2cccnc21)N(C)C (configuration not stated) | . | . | . | . | -17
N#Cc1ccc(C(=O)NCC(=O)OC(C(=O)Nc2cc(C(F)(F)F)ccc2Cl)c2ccccc2)cc1 (configuration not stated) | 14 | . | 8 | -2 | .
COc1ccc(NC(=O)CN2CCCN(Cc3ccc(Cl)cc3)S2(=O)=O)cc1Cl | -3 | . | 2 | -1 | -7
Cc1ccc(C)c(N2CCN(C(=O)C3CCN(S(=O)(=O)c4cn(C)cn4)CC3)CC2)c1 | 1 | . | -3 | 1 | -1
COc1cccc(CCc2ccccc2OCC(CN(C)C)OC(=O)CCC(=O)O)c1 (configuration not stated) | . | . | . | . | -17
CC(C)C[C@H]1CN(CCCC[C@H]2CNC(=O)C(=O)N2CCc2ccccc2)C(=O)C(=O)N1Cc1ccccc1 | . | -18 | . | . | -3
Cc1oc2ccc(O)c(CN3CCCCCC3)c2c1C(=O)Nc1cccc(C(F)(F)F)c1 | -19 | . | 28 | 0 | -23
CC1(C)Cc2cccc(C(=O)Nc3ccc(Cl)cc3)c2O1 | -34* | 19 | 4 | -4 | 2
COc1cccc(-c2nnc(-c3ccccc3NC(=O)c3cccc(C(F)(F)F)c3)o2)c1 | 20 | . | -1 | 0 | 5
OCCC1CN(Cc2cnn(-c3ccccc3Cl)c2)CCN1Cc1ccsc1 (configuration not stated) | -15 | -68* | 2 | -3 | -17
O=C(NCc1cccnc1)c1cc(C2CCCN(C(=O)c3cccs3)C2)on1 (configuration not stated) | . | -123* | . | . | -22
COc1ccc(CCN(C)C/C=C/c2ccccc2[N+](=O)[O-])cc1OC | -7 | -60* | 3 | -8 | -18
C[C@@H](c1ncncc1F)C(O)(Cn1cncn1)c1ccc(F)cc1F (some centres not stated) | . | . | . | . | 5
COc1cc2nc(N3CCN(C(=O)c4ccco4)CC3)nc(N)c2cc1OC | -32*! | . | 1 | -5 | .
Cc1cccc(-c2noc(-c3cc(C(C)C)[nH]n3)n2)c1 | -9 | . | 42* | -3 | 0
C=CCN=C1N[C@@H](c2ccc(Br)cc2)C(C(=O)OC)=C(C)N1Cc1ccccc1 | 22 | . | 31* | 0 | .
O=C(COC(=O)C1CCCCC1)Nc1ccc(N2CCCCC2)cc1 | -30* | ? | -1 | -1 | -12
CCOC(=O)N1CCN(C(=O)c2ccc(Cn3c(=S)[nH]c4cc5c(cc4c3=O)OCO5)cc2)CC1 | -2 | 15 | 1 | -2 | 85*
SMILES | D1 antagonist | DRD3 antagonist | D1 ag | D1 PAM | D3 ag
CCN(c1ccccc1)S(=O)(=O)c1ccc(C(=O)Oc2ccc(C(C)=O)cc2)cc1 | -38* | 3 | 24 | -9 | -2
CCc1nnc(NS(=O)(=O)c2ccc(NC(=S)Nc3ccc(F)cc3)cc2)s1 | -18 | -5 | 5 | -3 | -11
Brc1cccc(-c2nn(-c3ccccc3)c3c2cnc2cc4c(cc23)OCO4)c1 | 0 | . | -2 | 0 | 1
Cc1cc(OCC(=O)OCC(=O)NC2CCCC2)ccc1Cl | -36* | 6 | 9 | -5 | 1
CC(=O)N1CCN(S(=O)(=O)c2cccc(C(=O)Nc3cc(C(F)(F)F)ccc3N3CCOCC3)c2)CC1 | -31* | 18 | 0 | -10 | 2
O=C(Nc1cccc(F)c1)Nc1cccc(Cl)c1 | -53* | -3 | 12 | 7 | 0
Cc1c(CN2CCN(c3cccc(C(F)(F)F)c3)CC2)c(=O)n(-c2ccccc2)n1C | -7 | -76* | 4 | -9 | 3
CN1/C(=C\C=C2/SC(=S)N(CC(=O)O)C2=O)C(C)(C)c2ccccc21 | -26 | -79* | 182* | -10 | -16
Clc1ccccc1N1CCN(Cc2ccco2)CC1 | -11 | -56* | 4 | -8 | -5
CCN1CCN(C(=O)c2ccc3c(c2)N(Cc2c(F)cccc2Cl)C(=O)c2ccccc2S3)CC1 | -3 | . | 7 | 10 | -26
CC(O)(c1cccc(F)c1)c1nc(-c2cccc(F)c2)cs1 (configuration not stated) | . | ? | . | . | -14
COC(=O)c1sc(N)c(C(=O)OC)c1COC(=O)CNS(=O)(=O)c1cccc(C#N)c1 | -33* | -3 | 1 | 6 | -8
O=C(N/N=C/c1cc(Br)ccc1O)C(=O)Nc1ccccc1OC(F)(F)C(F)F | 16 | 14 | 11 | -6 | 49*
Cc1cc(Cl)ccc1NC(=O)CCC(=O)N/N=C/c1cc([N+](=O)[O-])ccc1O | -9 | -56* | 1 | 13 | -7
COCCn1c(C)cc(C2=NNC(=Nc3ccc(OC)cc3)SC2)c1C | 5 | -12 | 1 | -4 | -3
Cc1csc2c(N3CCN(S(=O)(=O)c4ccc(Cl)cc4)CC3)ncnc12 | -35* | -4 | 4 | -3 | -2
Cn1c(C(=O)O)cnc1Sc1ncc(C(F)(F)F)cc1Cl | -7 | 8 | 3 | -1 | 4
CCCC(=O)N1CCN(c2ccc(NC(=O)c3ccc(Br)o3)cc2)CC1 | -43* | -15 | 0 | -7 | -6
Cc1nc(-c2cccc(NC(=O)c3ccc(Cl)c(S(=O)(=O)N4CCCC4)c3)c2)cs1 | . | 10 | . | . | -3
C[C@H](NC(=O)N1CCn2c1nc1ccccc12)C(=O)NC1CC1 | -85* | 8 | -2 | -3 | 3
